TDP1 cell noCPT – qHTS for Inhibitors of human tyrosyl-DNA phosphodiesterase 1 (TDP1): qHTS in cells in absence of CPT | hit rate 15% among 420,000 | DT40 Tdp1-/- hTDP1 cells, no CPT, ATP luminescence, 48 h | Potency, µM (series often up to 46.2 µM), actives largely listed as inhibitors | AID 686978, 2013; also: nearly all actives have a fitted effect of over 55% in size
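Readout: luminescence from CellTiter-Glo after 30 min in the dark at RT. Cells: DT40 Tdp1-/- with stable hTDP1, 400/well. Exposure: compounds alone, ≥48 hr, 37 °C.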
HepG2 viability – qHTS for Inhibitors of TGF-b: Cytotox Counterscreen; HepG2 CAGA-GFP viability, ATP luminescence, 18 h; Potency, µM (highest dose often 46.1 µM), actives largely listed as cytotoxic; hit rate 0.76% among 410,000; AID 588856, 2011
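CellTiter-Glo luminescence gave cytotoxicity after 18 hours at 37 degrees C. The cells were HepG2 CAGA-GFP in 1% FBS DMEM, stimulated with 500 pg/mL TGF-beta after compound addition. %Activity was normalised to no-cell wells (complete cell-killing) and DMSO (no toxicity), and curves were fitted and classified.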
TDP1 cell CPT – qHTS for Inhibitors of human tyrosyl-DNA phosphodiesterase 1 (TDP1): qHTS in cells in presence of CPT. chicken DT40 Tdp1-/-;hTDP1 cells + 20 nM CPT, ATP luminescence, 48 h. Potency, µM (doses to about 46.2 µM), usual class: inhibitors. hit rate 12% among 420,000. AID 686979, 2013; also: nearly all actives have a fitted effect of over 55% in size
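Cell growth measured by CellTiter-Glo luminescence after a minimum 48 h, 37 C compound exposure with 20 nM CPT in Tdp1-knockout DT40 cells stably expressing hTDP1, seeded 400/well; qHTS titration format.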
TGFb SMAD3 inh – qHTS for Inhibitors of TGF-b. HepG2 CAGA-GFP TGF-b/SMAD3 reporter, GFP fluorescence, 18 h; TGF-beta stimulated, 500 pg/mL final. Potency, µM (top dose mostly 46.1 µM), most hits filed as inhibitors. hit rate 1.2% among 410,000. AID 588855, 2011; also: nearly all actives have a fitted effect of over 65% in size
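Inhibition of TGF-beta-driven CAGA-GFP reporter expression in HEPG2 cells is measured by cellular GFP fluorescence after 18 h stimulation with 500 pg/mL recombinant TGF-beta in 1% FBS medium at 37 degrees C.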
IL1B secr inh – qHTS for Inhibitors of Inflammasome Signaling: IL-1-beta AlphaLISA Primary Screen; THP-1 LPS/ATP IL-1B secretion, AlphaLISA, 16 h; active compounds read low; AID 743279, 2014; hit rate 4.7% among 360,000; activity change, % at 57.5 µM; in the data active = activity change below about -50%; inconclusive = mostly about -30% to -49%
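THP-1 cells pretreated 1 hr with compounds (up to 57.5 uM final), then stimulated with LPS (250 ng/mL final) plus ATP (1.25 mM final); secreted IL-1B measured by AlphaLISA after 16 hr, decreased signal indicating inhibition.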
TDP1 block – qHTS Assay for Inhibitors of Tyrosyl-DNA Phosphodiesterase (TDP1) | AID 485290, 2010 | Potency, µM (highest dose often 130 µM), usual class: inhibitors | hit rate 0.28% among 350,000 | recombinant TDP1, AlphaScreen DNA substrate cleavage; also: nearly all actives have a fitted effect of over 40% in size
Target sequence (Q9NUW8 whole entry, looked up): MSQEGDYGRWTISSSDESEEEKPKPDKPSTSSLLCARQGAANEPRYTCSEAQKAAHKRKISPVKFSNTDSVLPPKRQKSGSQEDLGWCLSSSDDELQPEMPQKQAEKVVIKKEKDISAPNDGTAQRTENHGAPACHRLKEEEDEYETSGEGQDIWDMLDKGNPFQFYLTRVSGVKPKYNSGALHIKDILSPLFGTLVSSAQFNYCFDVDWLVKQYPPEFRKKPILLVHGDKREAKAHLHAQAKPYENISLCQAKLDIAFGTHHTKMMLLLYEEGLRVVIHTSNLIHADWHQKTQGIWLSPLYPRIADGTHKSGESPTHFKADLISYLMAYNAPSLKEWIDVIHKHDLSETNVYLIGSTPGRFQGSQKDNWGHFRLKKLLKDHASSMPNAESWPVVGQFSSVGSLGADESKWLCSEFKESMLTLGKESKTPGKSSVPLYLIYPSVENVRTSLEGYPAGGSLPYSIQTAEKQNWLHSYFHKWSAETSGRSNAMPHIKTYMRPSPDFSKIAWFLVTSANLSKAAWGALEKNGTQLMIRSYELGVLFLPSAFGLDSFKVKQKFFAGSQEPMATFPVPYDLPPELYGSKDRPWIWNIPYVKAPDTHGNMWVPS
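Steps: enzyme plus compound, 15 min RT; add biotin/phosphotyrosine-FITC oligonucleotide (15 nM final), react 5 min; add donor/acceptor beads (10 ug/ml final), 10 min; read AlphaScreen. Tdp1 at 1 nM final.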
Large screens that a line does not name were inactive. A selection: hits, their analogues and other compounds. The true share with any hit is near 19%. Unless noted, calls follow the shape of the dose curve; as a rule, active = well fitted curve in the direction sought with a large enough effect; inconclusive = small, poorly fitted or top-dose-only effect, or another doubt; inactive = no such curve, though single readings can be large; an effect the other way counts as inactive or inconclusive.

O=C(NCCO)/C(=C\c1ccc([N+](=O)[O-])o1)NC(=O)c1ccccc1	TDP1 cell noCPT 29µM, TDP1 cell CPT inconclusive
CC1(c2ccccc2)NC(=O)N(CC(=O)N2CCN(S(=O)(=O)c3cccc([N+](=O)[O-])c3)CC2)C1=O (centres undefined)	none (no result: TDP1 block)
CN1C(=O)CSc2ccc(NC(=O)N3CCN(c4ccccn4)CC3)cc21	TDP1 cell noCPT inconclusive, TDP1 cell CPT inconclusive
Cc1cc(NC(=O)CSc2nnnn2-c2ccc(C)c(Cl)c2)no1	none
FC(F)(F)c1ccc(C2[C@H]3CN(CC4CCCCC4)[C@H](c4ccccc4)C34CC2(c2cccnc2)C4)cc1 (some centres undefined)	TDP1 cell noCPT 16.4µM, TDP1 cell CPT inconclusive, TGFb SMAD3 inh inconclusive
Cc1cc(C(=O)NCCc2ccc(Cl)cc2)c2ccccc2n1	TDP1 cell noCPT inconclusive
CCOC(=O)C1=C(CSc2nc(-c3ccccc3)ccc2C#N)OC(N)=C(C#N)C1c1ccccc1 (centres undefined)	TDP1 cell noCPT 2.91µM, TDP1 cell CPT 3.66µM, TGFb SMAD3 inh inconclusive
Cc1cc2n(n1)C(c1ccccc1)CC(c1ccc(Br)cc1)=N2 (centres undefined)	TDP1 cell noCPT inconclusive, TDP1 cell CPT 16µM, IL1B secr inh inconclusive
COc1ccc(-c2cc(C(=O)Oc3ccc(C#N)cc3)no2)cc1	none (no result: IL1B secr inh)
Cc1cccc2nc(Cn3c(=O)n(-c4ccc(Cl)cc4)c(=O)c4c5c(sc43)CCC5)cc(=O)n12	none (no result: IL1B secr inh)
O=[N+]([O-])c1ccc2nc(NCCCO)nc(-c3ccccc3)c2c1	TDP1 cell noCPT 23.1µM, TDP1 cell CPT 9.2µM, TGFb SMAD3 inh inconclusive
Cc1nn(-c2ccccc2)c(C)c1/C=N/NC(=O)CSc1nnc(SCc2ccc(Cl)cc2)s1	TDP1 cell noCPT 14.6µM, TDP1 cell CPT inconclusive
CN(C)c1cc[n+](CC(=O)Nc2c(Cl)cc(Cl)cc2Cl)cc1	TDP1 cell noCPT 6.5µM, TDP1 cell CPT 7.3µM, TGFb SMAD3 inh inconclusive
Cc1nc(C)c(C(=O)Nc2cccc(F)c2)s1	none (no result: TDP1 block)
COc1cc2c(cc1O)CCN[C@]21CS[C@@H]2c3c(OC(C)=O)c(C)c4c(c3[C@H](COC1=O)N1[C@@H]2[C@H]2c3c(cc(C)c(OC)c3O)C[C@@H]([C@@H]1O)N2C)OCO4	TDP1 cell noCPT 0.0043µM, TDP1 cell CPT 0.0043µM (no result: HepG2 viability, TGFb SMAD3 inh, IL1B secr inh, TDP1 block)
COc1ccc2cc(CN(C(=O)Nc3ccccc3OC)C3CCCC3)c(=O)[nH]c2c1	TDP1 cell noCPT inconclusive, TDP1 cell CPT inconclusive, TGFb SMAD3 inh inconclusive, IL1B secr inh inconclusive
NC(=O)CC(NC(=O)Cc1ccc(Br)cc1)c1ccc(NC2CCCCCCC2)c([N+](=O)[O-])c1 (centres undefined)	TDP1 cell noCPT inconclusive, TDP1 cell CPT inconclusive, IL1B secr inh inconclusive (no result: TDP1 block)
CN(c1ccc(OCC(=O)OCC(=O)Nc2ccc(OC(F)F)cc2)cc1)S(=O)(=O)c1cccs1	TDP1 block inconclusive
CC(=O)Nc1ccccc1-c1nc(CNC(=O)c2ccc(-n3cccn3)cc2)c(C)o1	none (no result: HepG2 viability, TGFb SMAD3 inh, IL1B secr inh, TDP1 block)
Cc1cc(Cl)ccc1NC(=O)CCCn1nc(C)c2c(C)n(-c3ccccc3)nc2c1=O	TDP1 cell noCPT inconclusive, TDP1 cell CPT inconclusive (no result: IL1B secr inh)
CCOc1ccc(C(=O)CCC(=O)N2CCN(c3ncccn3)CC2)cc1	none (no result: TDP1 block)
COc1ccc(NC(=O)CCNS(=O)(=O)c2cccc3nsnc23)cc1Cl	none (no result: IL1B secr inh)
Cc1c(C)n(Cc2ccccc2)c2ccc(C(=O)N3CCN(c4ccc(F)cc4)CC3)cc12	TDP1 cell noCPT 16.4µM, TDP1 cell CPT inconclusive, TGFb SMAD3 inh inconclusive (no result: IL1B secr inh)
C[C@@H]1C=C(C(=O)NCc2nc3ccccc3[nH]2)O[C@H](OCc2ccc(CO)cc2)C1	TDP1 cell noCPT inconclusive, TDP1 cell CPT 16.4µM (no result: TDP1 block)

Screening results (PubChem)
